According to PubChem BioAssay AID1985 (Southern Research Specialized Biocontainment Screening …, 2009):
Among all 2,300 compounds or so, about 1,000 (43%) were called active. No rule for the calls is given here. So high a share suggests a set chosen from earlier hits. Some of the results follow. Potency and affinity values are given separately.

assay: PhoP regulon inhibitor project modified counter assay, GFP fluorescence readout, dose response (AID 1985); settings: S. Typhi, 4 h; series mostly up to 150 µM; inhibition: at the top concentration

Structure (SMILES) | inhibition
COc1ccc(C2=NN3C(=O)c4c(ccc(OC)c4OC)C3C2)cc1 (stereo not given) | 9.8% (inactive)
O=C(NCc1cccnc1)c1ccc(Cl)cc1[N+](=O)[O-] | -10.5% (inactive)
O=C(NCc1cccnc1)C1c2ccccc2C(=O)N1Cc1ccccc1 (stereo not given) | -16.2% (inactive)
C=C(C)Cn1c(-c2ccc(OC)cc2)nc2ccccc21 | 3.51% (inactive)
COC(=O)Cn1c(=O)c(C)nc2ccccc21 | -9.43% (inactive)
Clc1ccc(Cn2cc(Br)cn2)cc1Cl | 3.19% (inactive)
COc1ccc(N2CCN(C(=O)c3cc4c(s3)-c3ccccc3S(=O)(=O)C4)CC2)cc1 | -14.6% (inactive)
CCCC(=O)Nc1c2c(nn1-c1ccc(C)cc1C)CSC2 | 1.8% (inactive)
CN(C)C(=O)COC(=O)/C=C/c1ccccc1[N+](=O)[O-] | -11.5% (inactive)
Oc1ccc(C2NCc3ccccc3-n3cccc32)cc1Cl (stereo not given) | -0.67% (inactive)
COC(=O)C(NC(C)=O)(Nc1nc2c(s1)CCCC2)C(F)(F)F (stereo not given) | -28.5% (inactive)
CCN1CCN(CCNC(=O)c2ccc(/C=C3/Sc4ccccc4N(Cc4cccc(C)c4)C3=O)cc2)CC1 | 12.9% (inactive)
CCN1CCN(CCCNC(=O)c2ccc(/C=C3/Sc4ccccc4N(Cc4ccccc4F)C3=O)cc2)CC1 | 33.6% (inactive)
S=C1NCN(C2CCCCC2)CN1c1ccccc1 | 36.9% (inactive)
CC(=O)C1C(c2ccc(OC(F)F)cc2)NC(=O)NC1(O)C(F)(F)F (stereo not given) | 3.26% (inactive)
COc1ccc(C2C3=C(CC(C)(C)CC3=O)Nc3cc4c(cc32)OCO4)cc1 (stereo not given) | 1.35% (inactive)
CCc1nc(C)ccc1OCC(=O)NCCCN(C)C | 2.34% (inactive)
CCc1nc(C)ccc1OCC(=O)N(CC)CC | 11.3% (inactive)
Cc1cc(C)n(/N=C/c2cc(Cl)cc(Cl)c2O)c(=O)c1 | 23.2% (inactive)
CC1CCN(C(=O)C2CCCN(S(C)(=O)=O)C2)CC1 (stereo not given) | -2.3% (inactive)
NC(=O)c1ccc[n+](CC(=O)c2cccc([N+](=O)[O-])c2)c1 | -10.5% (inactive)
Cc1ccc(C(=O)Nc2ccc3c(c2)ncn3C)cc1 | 36.9% (inactive)

Structure (SMILES) | inhibition
COc1cccc(/C=N/NC(=O)CNC(=O)COc2cccc(C)c2)c1O | 14.2% (inactive)
COc1ccc(/C=N/NC(=O)c2cccnc2)c(C(=O)O)c1OC | -1.18% (inactive)
CCCC1=C(C(=O)OCC)C(c2ccc(O)cc2)n2ncnc2N1 (stereo not given) | 3.12% (inactive)
O=C(CCc1nc2ccccc2s1)NC1CCOC1=O (stereo not given) | 11.8% (inactive)
COc1ccc(CCNC(=O)CSc2ccc(-c3ccncc3)nn2)cc1 | -11.4% (inactive)
COC(=O)c1ccc(NC(=O)CO/N=C2\CCCc3nonc32)cc1 | 0.85% (inactive)
Cc1ccc2cc(-c3noc(C4CCCO4)n3)c(=O)[nH]c2c1 (stereo not given) | -6.59% (inactive)
CC(C)c1ccc2oc(=O)cc(CN3CCN(c4ccc(F)cc4)CC3)c2c1 | -5.48% (inactive)
Cc1ccc(NC(=O)COc2ccccc2CNC(C)(C)CC(C)(C)C)cc1 | 17.6% (inactive)
Cc1ccc(NC(=O)Cc2ccc(F)cc2)cc1 | -1.3% (inactive)
c1ccc2c(c1)C(=NC1CCCCC1)NC2=NC1CCCCC1 | 19.5% (inactive)
Cc1nn(-c2cc(N3CCNCC3)ccc2[N+](=O)[O-])c(=O)c2ccccc12 | 5.09% (inactive)
Cc1cc(N2CCCCC2)c(F)cc1[N+](=O)[O-] | -27.7% (inactive)
CCN(CC(=O)Nc1ccc(C(=O)OC)cc1)C1CCCCC1 | 15.1% (inactive)
Cc1ccc(N2C(=O)[C@@H]3[C@H](C2=O)[C@H]2C=CC=NN2[C@@H]3C(=O)Nc2ccc(Cl)cc2)cc1 | -11.7% (inactive)
COC(=O)c1cccc(C(=O)N2CCCC(CCC(=O)N(C)CCc3ccccn3)C2)c1 (stereo not given) | -17.6% (inactive)
C[C@@H](CO)NC(=O)c1ccc2c3n(nc2c1)-c1ccc(Cl)cc1CO3 | 17.5% (inactive)
Clc1ccc2c(NCc3ccccn3)ccnc2c1 | 12.8% (inactive)
CCCCCc1nc2c(c3c1CCCC3)CCCC2 | 18.7% (inactive)
N=C1c2ccccc2CN1c1ncccn1 | -13.2% (inactive)
CCCN1CCC(NCc2cn(C)nc2-c2ccc(Oc3ccccc3)cc2)CC1 | 20.2% (inactive)
O=C(N/N=C/c1ccc(-c2ccc(Br)cc2)o1)c1ccc2c(c1)OCO2 | 28.8% (inactive)

Structure (SMILES) | inhibition
CN(C)CCCNC(=O)c1ccc(-c2nc(-c3ccc(Cl)cc3)cs2)cc1 | 28% (inactive)
CN(C)CCNC(=O)/C(=C/c1ccc(-c2ccc(Cl)cc2)o1)NC(=O)c1ccccc1 | 25.4% (inactive)
CCOC(=O)COn1c(=O)c(-c2cccs2)[n+]([O-])c2ccccc21 | 21.9% (inactive)
O=C(O)C1CCCCC1C(=O)NCCc1ccncc1 (stereo not given) | -26.7% (inactive)
C#CCOCCOCCOCCNc1nc(N2CCN(C(=O)CCCCCCCCCCNC(=O)[C@@H](CCSC)n3cc(CCO)nn3)CC2)nc(N2CCN(C(=O)CCCCCCCCCCNC(=O)[C@H]([C@@H](C)CC)n3cc(CCCCN=C(N)N)nn3)CC2)n1 | -37.3% (inactive)
Cn1c(=O)c2c(nc(Br)n2CCSc2nc3ccccc3o2)n(C)c1=O | -14.5% (inactive)
CC(=O)c1cccc(CN2CCN(C3CCCC3)C(CCO)C2)c1 (stereo not given) | -5.89% (inactive)
Cc1ccc(S(=O)(=O)NC(C)(C)CSc2nnc(N)s2)cc1 | -30.3% (inactive)
CCc1ccccc1NC(=S)N(Cc1cccc(C)c1)c1cccnc1 | -7.68% (inactive)
CN1CCN(C(=O)c2cc(-c3cccc(Cl)c3)on2)CC1 | 5.44% (inactive)
CC1(C)CC(N2CCN(C(c3ccccc3)c3ccccc3)CC2)=CC(=[N+]2CCCCC2)C1 | 17.4% (inactive)
CCn1c(-c2cccc(Br)c2)n[nH]c1=S | 11.6% (inactive)
CC(=O)c1sc2nc(=O)c(C)nn2c1C | -12.1% (inactive)
Cc1ccc(C(=O)N2C(=S)C(c3ccc(F)cc3)=NC23CCN(C)CC3)cc1 | 10.3% (inactive)
COc1ccc(N=Cc2c(O)n(CC3CCCO3)c(=O)[nH]c2=O)cc1 (stereo not given) | -0.83% (inactive)
CC(=O)c1c(C)nc(-c2cccc([N+](=O)[O-])c2)n1O | -7.51% (inactive)
COc1cc(C)nc(N2CCCC(C(=O)NCC(C)C)C2)n1 (stereo not given) | 6.1% (inactive)
CCOC(=O)C1CCCN(C/C(O)=C(\C#N)c2nc(-c3ccccc3)cs2)C1 (stereo not given) | -20.3% (inactive)
O=C(O)c1csc(-c2ccc(Cl)cc2)n1 | 36.8% (inactive)
O=C(C[n+]1cc(-c2ccc(Cl)cc2)n2c1CCC2)N1c2ccccc2Sc2ccccc21 | 33.5% (inactive)
Cc1ccc(-c2csc(NC(=O)C[n+]3cc(-c4ccccc4)n4c3CCC4)n2)cc1 | -33.3% (inactive)
CC(=O)N(CCC1(c2ccc(C)cc2)CCOC(C(C)C)C1)Cc1ccco1 (stereo not given) | 18.1% (inactive)

Structure (SMILES) | inhibition
Cc1cccc(/C(N)=N/OC(=O)N2CCOCC2)c1 | 25.3% (inactive)
CCOC(=O)C1CCN(Cc2nc(-c3ccc(OC)c(OC)c3)no2)CC1 | -15.2% (inactive)
CC(=O)c1ccc(NC(=O)CN2CCCCCC2)cc1 | 15.7% (inactive)
O=C(Cn1[nH]c(=O)c2ccccc2c1=O)Nc1ccc(-c2nnc3n2CCCCC3)cc1 | 10.1% (inactive)
COC(=O)c1ccc(CSc2ccc3nnc(-c4ccc(OC)c(OC)c4)n3n2)o1 | -11.5% (inactive)
COc1ccc(S(=O)(=O)NCCSCc2ccco2)cc1Cl | 12.5% (inactive)
Clc1ccc(CONc2ncnc3nonc23)c(Cl)c1 | 12.7% (inactive)
CCN1CCCC1Cn1cnc2c([nH]c3ccc(Cl)cc32)c1=O (stereo not given) | 26.1% (inactive)
CCCCCCCCn1ccc(=N)cc1 | 15.6% (inactive)
O=C(On1c(-c2ccccc2)nc2ccccc2c1=O)c1ccco1 | 25.2% (inactive)
O=c1c2ccccc2nc(-c2ccoc2)n1CCc1ccccc1 | 18.5% (inactive)
CCC(O)CNc1nc(SC)nc2sc3c(c12)CCN(C)C3 (stereo not given) | 6.31% (inactive)
CN1C(=O)C2(Nc3ccccc3-c3nc4ccccc4n32)c2ccccc21 (stereo not given) | 3.48% (inactive)
O=C(N/N=C\c1cccc([N+](=O)[O-])c1O)C1COc2ccccc2O1 (stereo not given) | -26.6% (inactive)
CCCCCN1C(=O)/C(=C/c2c(N3CCc4ccccc4C3)nc3ccccn3c2=O)SC1=S | -12.8% (inactive)
C/C(=N\NC(=O)c1c(Br)c(C)nn1C)c1ccc(NC(=O)c2ccoc2C)cc1 | 5.71% (inactive)
COc1cccc2cc(C(=O)Nc3ccccc3C)/c(=N/O)oc12 | -16.5% (inactive)
Clc1ccc(N/N=C/c2cccs2)nn1 | 7.58% (inactive)
Cn1cc(C(=O)N/N=C/C(Br)=C/c2ccccc2)ccc1=O | 4.35% (inactive)
CCN(CC)Cc1c(C(=O)N/N=C/c2cccs2)nnn1-c1nonc1N | 28.9% (inactive)
Cc1ccnc(NC(=O)CCC(=O)N(CC(=O)NC2CCCCC2)C2CCCC2)c1 | -5.33% (inactive)
COC(=O)C1C(=O)C2=C(CC1C)Nc1ccccc1NC2c1ccc(C)s1 (stereo not given) | -5.97% (inactive)

Structure (SMILES) | inhibition
CC(C(=O)NC1CCCCC1)N1CCN(C)CC1 (stereo not given) | -31.5% (inactive)
CN(C)c1nnnn1-c1ccc(Oc2ccccc2)cc1 | 24.8% (inactive)
COC(=O)c1sccc1NC(=S)NCc1ccc(Cl)cc1 | -3.82% (inactive)
Cn1nnnc1SCC(=O)Nc1ccccc1-c1ccccc1 | 9.74% (inactive)
CC1CCN(C(=O)CSc2nnc(Cc3cc(=O)[nH]c(=O)[nH]3)n2-c2ccc(Cl)cc2)CC1 | 17.4% (inactive)
CCOc1cc(S(=O)(=O)N2CCN(CC)CC2)ccc1Cl | -5.49% (inactive)
Cc1cc(C)n2nc(SCn3nnc4ccccc4c3=O)nc2n1 | 11.8% (inactive)
Cc1ccc2cc(CN(Cc3ccc(F)cc3)Cc3nnnn3C3CCCC3)c(=O)[nH]c2c1 | -28% (inactive)
CCCCCCNC1=NCCS1 | 31.9% (inactive)
CN(C)CCSc1nnc2[nH]c3ccccc3c2n1 | -3.67% (inactive)
CCCCCCCCC1=NCCc2c1[nH]c1ccccc21 | -11% (inactive)
COc1ccc(-n2ncc3c(NCc4ccccn4)ncnc32)cc1 | -9.74% (inactive)
CC1=C([N+](=O)[O-])C(c2cccc(Br)c2)C2=C(N1)c1ccccc1C2=O (stereo not given) | 20.7% (inactive)
O=C(O)C1Cc2ccccc2CN1S(=O)(=O)c1ccc2ccccc2c1 (stereo not given) | -7.48% (inactive)
CC(=O)c1c(C)[nH]c(C(=O)CSc2nnc(-c3ccc(Cl)cc3)n2CC2CCCO2)c1C (stereo not given) | 0.08% (inactive)
O=C(CSc1nc2ncc(Cl)cc2[nH]1)NCC(=O)Nc1ccc(F)c(F)c1F | 4.94% (inactive)
CC1(C)CC(N2CCN(c3ccccc3)CC2)=CC(=[N+]2CCCC2)C1 | 8.5% (inactive)
CCCCCCC(=O)N(O)C1CC(=O)N(Cc2ccccc2)C1=O (stereo not given) | 6.46% (inactive)
Cc1ccc(OCC(O)Cn2c(N)nc3c2c(=O)n(C)c(=O)n3C)cc1 (stereo not given) | -6.08% (inactive)
C=CCn1c(C)c(C(C)=O)c(N2CCCC2)nc1=S | 15.9% (inactive)
CCOC(=O)C1=C(C(C)=O)C(c2cccnc2)C(C#N)=C(N)O1 (stereo not given) | 3.6% (inactive)
COc1ccc(CN2CCSCC2)cc1C | 17.3% (inactive)
